# Measurements published in PubChem BioAssay (Tox21).
# A number with no mark means an inactive call. Results filed as inconclusive are left out. A call without a number means that no potency is given here. The source made the active and inactive calls. Unless noted, the call rests on the fitted dose curve; in most records, active means well fitted curve in the direction sought with a large enough effect in the repeat runs; inconclusive means weak or mixed curves; inactive means no such curve, though single readings can be large; an effect the other way counts as inactive or inconclusive.
# Legend:
# [1] = qHTS assay to identify small molecule agonists of the hypoxia (HIF-1) signaling pathway - cell viability counter screen (AID 1224844; calls by dose curve; further: nearly all actives have a fitted effect of over 50% in size)
# Method in brief: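 Tox21 10K compounds were added to HRE-bla ME-180 cells (0.5% dialyzed FBS) and incubated 17 hrs at 37C; ATP-based CellTiter-Glo luminescence then reported cell viability in the same wells.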
# [2] = qHTS assay to identify small molecule agonists of H2AX (AID 1224845; active means well fitted activation curve with a large enough effect in the signal ratio in the repeat runs, not every such curve was filed as active; the % refers to the signal ratio)
# Method in brief: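 Wild-type CHO-K1 cells plated overnight, then exposed 3 hr at 37C to compounds at 15 concentrations (0.76% DMSO). Lysed, then HTRF anti-pH2AX(S139)-cryptate/anti-H2AX-d2 detection after 24 hr at room temperature; emissions 665 and 620 nm.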
# [3] = qHTS assay to identify small molecule agonists of the hypoxia (HIF-1) signaling pathway (AID 1224846; active means well fitted activation curve with a large enough effect in the signal ratio in the repeat runs, not every such curve was filed as active; the % refers to the signal ratio)
# Method in brief: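 Steps: seed ME-180 HRE-bla cells (2,000/well, 0.5% dialyzed FBS); incubate 5 hrs at 37C; pin-transfer compounds or DMSO; incubate 17 hrs; add LiveBLAzer B/G substrate CCF4-AM; measure reporter activation by FRET.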
# [4] = qHTS assay to identify small molecule agonists of H2AX - cell viability counter screen (AID 1224847; calls by dose curve; further: top concentration of the series differs between compounds; nearly all actives have a fitted effect of over 30% in size)
# Method in brief: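 We seed wild-type CHO-K1 cells overnight, treat them for 3 hr at 37C with compounds in 15-concentration series, and quantify remaining viability by CellTiter-Glo luminescence.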
# [5] = qHTS RealTime-Glo MT Cell Viability Assay in HepG2 cells - 24 hour (AID 1224867); further: nearly all actives have a fitted effect of over 50% in size
# Method in brief: (§1)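 Cells + NanoLuc/prosubstrate dispensed (600 cells/well) → 5 h at 37 C/5% CO2 → compounds in DMSO transferred → 40 h incubation at 37 C, luminescence read at 0, 8, 16, 24, 32, 40 h.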
# [6] = qHTS RealTime-Glo MT Cell Viability Assay in HEK293 cells - 32 hour (AID 1224868); further: nearly all actives have a fitted effect of over 50% in size; further: potency means the concentration at half of the fitted maximal effect
# Method in brief: (§2)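 Tox21 10K qHTS, HEK293, 600 cells/well, RealTime-Glo reagent co-dispensed with cells; 5 h preincubation, compound by pintool, 37 C, luminescence at 0–40 h.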
# [7] = A CellTox Green Cytotoxicity Assay to monitor cytotoxicity in HEK293 cells - 0 hour (AID 1224869); further: nearly all actives have a fitted effect of over 50% in size
# Method in brief: (§3)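 Cytotoxicity was tracked continuously in HEK293 cells by a DNA-binding dye excluded from viable cells. Compounds were transferred in DMSO 5 h after seeding; fluorescence was recorded at intervals up to 40 h.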
# [8] = qHTS RealTime-Glo MT Cell Viability Assay in HepG2 cells - 40 hour (AID 1224870); further: nearly all actives have a fitted effect of over 50% in size; further: potency means the concentration at half of the fitted maximal effect
# Method in brief: (§4)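 HepG2 cells mixed with RealTime-Glo MT reagents (NanoLuc plus cell-permeant prosubstrate) were seeded at 600 cells/well, incubated 5 h at 37 C/5% CO2, then pinned with compounds in DMSO; nonlytic luminescence tracked viability during 40 h treatment.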
# [9] = A CellTox Green Cytotoxicity Assay to monitor cytotoxicity in HEK293 cells - 40 hour (AID 1224871); further: nearly all actives have a fitted effect of over 45% in size
# Method in brief: as §3
# [10] = qHTS RealTime-Glo MT Cell Viability Assay in HEK293 cells - 16 hour (AID 1224872); further: nearly all actives have a fitted effect of over 50% in size; further: potency means the concentration at half of the fitted maximal effect
# Method in brief: as §2
# [11] = qHTS RealTime-Glo MT Cell Viability Assay in HepG2 cells - 8 hour (AID 1224873); further: nearly all actives have a fitted effect of over 55% in size
# Method in brief: as §4
# [12] = qHTS RealTime-Glo MT Cell Viability Assay in HEK293 cells - 40 hour (AID 1224874); details: RealTime-Glo luminescence; max response: active compounds read low; further: nearly all actives have a fitted effect of over 50% in size; further: potency means the concentration at half of the fitted maximal effect
# Method in brief: (§5)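 Nonlytic bioluminescent viability monitoring. HEK293 at 600 cells/well with reagent; 5 h settle; compound transfer by pintool; plates held at 37 C and read at set time points.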
# [13] = A CellTox Green Cytotoxicity Assay to monitor cytotoxicity in HEK293 cells - 24 hour (AID 1224875); further: nearly all actives have a fitted effect of over 45% in size
# Method in brief: as §3
# [14] = A CellTox Green Cytotoxicity Assay to monitor cytotoxicity in HepG2 cells - 16 hour (AID 1224876); further: nearly all actives have a fitted effect of over 45% in size
# Method in brief: (§6)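 Real-time, homogeneous cytotoxicity readout: dead-cell DNA staining by CellTox Green in HepG2 monolayers, fluorescence measured at timed intervals up to 40 h of continuous compound exposure.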
# [15] = qHTS RealTime-Glo MT Cell Viability Assay in HepG2 cells - 32 hour (AID 1224877); further: nearly all actives have a fitted effect of over 55% in size
# Method in brief: as §1
# [16] = A CellTox Green Cytotoxicity Assay to monitor cytotoxicity in HepG2 cells - 24 hour (AID 1224878); further: nearly all actives have a fitted effect of over 45% in size
# Method in brief: as §6
# [17] = qHTS RealTime-Glo MT Cell Viability Assay in HEK293 cells - 0 hour (AID 1224880)
# Method in brief: as §5
# [18] = A CellTox Green Cytotoxicity Assay to monitor cytotoxicity in HepG2 cells - 40 hour (AID 1224879); further: nearly all actives have a fitted effect of over 40% in size
# Method in brief: as §6
# [19] = qHTS assay to identify small molecule antagonists of the estrogen related receptor (ERR) signaling pathway from Tox21 library (AID 1224848); further: nearly all actives have a fitted effect of over 50% in size
# Method in brief: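 Cells: ERR line, 2,000/well; 6 h preincubation 37 C/5% CO2. Cpd in DMSO via pin tool; 18 h, 37 C. ONE-Glo, 30 min RT, luminescence.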
# [20] = qHTS assay to identify small molecule agonists of the estrogen related receptor (ERR) signaling pathway from Tox21 library (AID 1224849; calls by dose curve; further: nearly all actives have a fitted effect of over 15% in size); details: ERR reporter cell line, ONE-Glo luciferase, 18 h
# Method in brief: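 Agonist signal is luciferase luminescence from an ERR reporter cell line treated 18 h at 37 C with DMSO-dissolved compounds, read 30 min after ONE-Glo addition at room temperature.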
structure (smiles),measurement,setting,value
CCCN(CCC)C(=O)Cc1c(-c2ccc(Cl)cc2)nc2ccc(Cl)cn12,Potency,[1],inactive
same,Potency,[2],inactive
same,outcome,[3],inactive
same,Potency,[4],inactive
same,Potency,[5],inactive
same,Potency,[6],5.35 µM (active)
same,Potency,[7],inactive
same,Potency,[8],inactive
same,Potency,[9],inactive
same,Potency,[10],5.35 µM (active)
same,Potency,[11],inactive
same,Potency,[12],5.35 µM (active)
same,Potency,[13],inactive
same,Potency,[14],inactive
same,Potency,[15],inactive
same,Potency,[16],inactive
same,outcome,[17],inactive
C[N+](C)(C)CCOC(=O)C(O)(c1ccccc1)c1ccccc1,Potency,[1],inactive
same,Potency,[2],inactive
same,outcome,[3],inactive
same,Potency,[4],inactive
same,Potency,[5],inactive
same,Potency,[6],inactive
same,Potency,[7],inactive
same,Potency,[8],23.9 µM (active)
same,Potency,[9],inactive
same,Potency,[10],inactive
same,Potency,[11],inactive
same,max response,[12],0.291%
same,Potency,[14],inactive
same,Potency,[16],inactive
same,Potency,[18],inactive
same,outcome,[17],inactive
NC(=O)CF,Potency,[1],inactive
same,Potency,[2],inactive
same,outcome,[3],inactive
same,Potency,[4],inactive
same,Potency,[5],inactive
same,Potency,[6],inactive
same,Potency,[7],inactive
same,Potency,[8],inactive
same,Potency,[9],inactive
same,Potency,[10],inactive
same,Potency,[11],inactive
same,max response,[12],-4.69%
same,Potency,[13],inactive
same,Potency,[14],inactive
same,Potency,[15],inactive
same,Potency,[16],inactive
same,Potency,[18],inactive
same,outcome,[17],inactive
CCC1CCC(=O)O1 (stereo not given),Potency,[1],inactive
same,Potency,[2],inactive
same,outcome,[3],inactive
same,Potency,[4],inactive
same,Potency,[5],inactive
same,Potency,[6],inactive
same,Potency,[7],inactive
same,Potency,[8],inactive
same,Potency,[9],inactive
same,Potency,[10],inactive
same,Potency,[11],inactive
same,max response,[12],8.21%
same,Potency,[14],inactive
same,Potency,[15],inactive
same,Potency,[16],inactive
same,Potency,[18],inactive
same,outcome,[17],inactive
C1CCNCC1,Potency,[1],inactive
same,Potency,[2],inactive
same,outcome,[3],inactive
same,Potency,[4],inactive
same,Potency,[5],inactive
same,Potency,[6],inactive
same,Potency,[7],inactive
same,Potency,[8],inactive
same,Potency,[9],inactive
same,Potency,[10],inactive
same,Potency,[11],inactive
same,max response,[12],0.2%
same,Potency,[14],inactive
same,Potency,[15],inactive
same,Potency,[16],inactive
same,Potency,[18],inactive
same,outcome,[17],inactive
CC(C)(C)c1ccc(CCOc2ncnc3ccccc23)cc1,Potency,[1],inactive
same,Potency,[2],inactive
same,outcome,[3],inactive
same,Potency,[4],inactive
same,Potency,[5],inactive
same,Potency,[6],inactive
same,Potency,[7],inactive
same,Potency,[8],inactive
same,Potency,[9],inactive
same,Potency,[10],inactive
same,Potency,[11],inactive
same,max response,[12],3.46%
same,Potency,[13],inactive
same,Potency,[14],inactive
same,Potency,[15],inactive
same,outcome,[17],inactive
CCCCCBr,Potency,[1],inactive
same,Potency,[2],inactive
same,outcome,[3],inactive
same,Potency,[4],inactive
same,Potency,[5],inactive
same,Potency,[7],inactive
same,Potency,[8],inactive
same,Potency,[9],inactive
same,Potency,[11],inactive
same,Potency,[13],inactive
same,Potency,[14],inactive
same,Potency,[15],inactive
same,Potency,[16],inactive
same,Potency,[18],inactive
same,outcome,[17],inactive
O=C1NC(=O)C(=O)C(=O)N1,Potency,[1],inactive
same,Potency,[2],inactive
same,outcome,[3],inactive
same,Potency,[5],inactive
same,Potency,[6],inactive
same,Potency,[7],inactive
same,Potency,[8],inactive
same,Potency,[9],inactive
same,Potency,[10],inactive
same,Potency,[11],inactive
same,max response,[12],6.33%
same,Potency,[13],inactive
same,Potency,[14],inactive
same,Potency,[15],inactive
same,Potency,[16],inactive
same,Potency,[18],inactive
same,outcome,[17],inactive
CCCC1CCCCN1 (stereo not given),Potency,[1],inactive
same,Potency,[2],inactive
same,outcome,[3],inactive
same,Potency,[5],inactive
same,Potency,[6],inactive
same,Potency,[7],inactive
same,Potency,[8],inactive
same,Potency,[9],inactive
same,Potency,[10],inactive
same,Potency,[11],inactive
same,max response,[12],5.87%
same,Potency,[13],inactive
same,Potency,[14],inactive
same,Potency,[15],inactive
same,Potency,[16],inactive
same,Potency,[18],inactive
same,outcome,[17],inactive
CCOC(C(=O)OCCN(C)C)(c1ccccc1)c1ccccc1,Potency,[1],inactive
same,Potency,[2],inactive
same,outcome,[3],inactive
same,Potency,[19],inactive
same,"activity change, positive = activation",[20]; at 42.5 µM (top of the series),-1.78%
same,Potency,[5],inactive
same,Potency,[6],inactive
same,Potency,[7],inactive
same,Potency,[8],inactive
same,Potency,[9],inactive
same,Potency,[10],inactive
same,Potency,[11],inactive
same,max response,[12],-21.4%
same,Potency,[14],inactive
same,Potency,[15],inactive
same,Potency,[16],inactive
same,outcome,[17],inactive
O=CC=O,Potency,[1],inactive
same,Potency,[2],inactive
same,outcome,[3],inactive
same,Potency,[4],inactive
same,Potency,[5],inactive
same,Potency,[8],inactive
same,Potency,[9],inactive
same,Potency,[10],inactive
same,Potency,[11],inactive
same,max response,[12],2.31%
same,Potency,[13],inactive
same,Potency,[14],inactive
same,Potency,[15],inactive
same,Potency,[16],inactive
same,Potency,[18],inactive
same,outcome,[17],inactive
CC(Oc1cccc(Cl)c1)C(=O)O (stereo not given),Potency,[1],inactive
same,Potency,[2],inactive
same,outcome,[3],inactive
same,Potency,[5],inactive
same,Potency,[6],inactive
same,Potency,[7],inactive
same,Potency,[8],inactive
same,Potency,[9],inactive
same,Potency,[10],inactive
same,Potency,[11],inactive
same,max response,[12],9.01%
same,Potency,[14],inactive
same,Potency,[15],inactive
same,Potency,[16],inactive
same,Potency,[18],inactive
same,outcome,[17],inactive
CCSCc1ccccc1OC(=O)NC,Potency,[1],inactive
same,Potency,[2],inactive
same,outcome,[3],inactive
same,Potency,[5],inactive
same,Potency,[6],inactive
same,Potency,[7],inactive
same,Potency,[8],inactive
same,Potency,[9],inactive
same,Potency,[10],inactive
same,Potency,[11],inactive
same,max response,[12],-1.43%
same,Potency,[13],inactive
same,Potency,[14],inactive
same,Potency,[15],inactive
same,Potency,[16],inactive
same,Potency,[18],inactive
same,outcome,[17],inactive
CC(C)c1ccc(NC(=O)N(C)C)cc1,Potency,[1],inactive
same,Potency,[2],inactive
same,outcome,[3],inactive
same,Potency,[19],inactive
same,"activity change, positive = activation",[20]; at 92.4 µM (top of the series),33.4% (active)
same,Potency,[5],inactive
same,Potency,[6],inactive
same,Potency,[7],inactive
same,Potency,[8],inactive
same,Potency,[9],inactive
same,Potency,[10],inactive
same,Potency,[11],inactive
same,max response,[12],3.89%
same,Potency,[13],inactive
same,Potency,[14],inactive
same,Potency,[15],inactive
same,Potency,[16],inactive
same,Potency,[18],inactive
same,outcome,[17],inactive
CCC(=O)O[C@@H]1C=C2CCC3C(CCC4(C)C3CC[C@@H]4OC(=O)CC)C2CC1 (stereo not given in full),Potency,[1],inactive
same,Potency,[2],inactive
same,outcome,[3],inactive
same,Potency,[5],inactive
same,Potency,[6],inactive
same,Potency,[7],inactive
same,Potency,[8],inactive
same,Potency,[10],inactive
same,Potency,[11],inactive
same,max response,[12],-21.1%
same,Potency,[14],inactive
same,Potency,[15],inactive
same,Potency,[16],inactive
same,Potency,[18],inactive
same,outcome,[17],inactive
